TSHR antag – human thyrotropin receptor antagonism; P16473; TSHR-expressing cells, TSH-stimulated cAMP HTRF, 2 h; active compounds read low; activity change, negative = inhibition, % at 11.5 µM; 330,000 compounds, 0.2% hits; AID 504810;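 active = activity change below a set negative limit, meaning inhibition stronger than a set level, cut at about -70% in these data; inconclusive = activity change between two set negative limits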
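TSHR-expressing cells, 200/well, pre-treated with compound, then stimulated with EC80 TSH (4nM final) for 2 hours at 37 deg C. cAMP measured by competitive HTRF: anti-cAMP cryptate antibody in lysis buffer plus cAMP-d2, read after 30 minutes at room temperature.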
ELG1 repair inh – blocks ELG1-dependent DNA repair in HEK293T cells | Potency, µM (top dose mostly 46.1 µM), for the others: top-dose activity change, negative = inhibition, actives largely listed as inhibitors | 330,000 compounds, 2.3% hits | HEK293T ELG1-luciferase reporter, luminescence, 16 h; DNA damage induced by 5-fluorouridine; also: potency is read from the fitted curve at half-maximal effect; nearly all actives have a fitted effect of over 55% in size
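Luminescence from the luciferase reporter, measured 30 min after ONE-Glo reagent at room temperature, was the read-out. Beforehand, 2,000 cells per well were exposed for 16 hr at 37 °C to 5-fluorouridine together with compound or vehicle.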
B2AR arrestin – recruits beta-arrestin to the human beta2-adrenergic receptor; 330,000 compounds, 0.02% hits; Potency, µM (series often up to 46.1 µM), inactives show top-dose activation, actives largely listed as activators; P07550; beta-arrestin recruitment to beta2AR, cell-based reporter; AID 492947;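 also: potency is read from the fitted curve at half-maximal effect; 0% = DMSO controls and full agonism = EC100 isoproterenol or metaproterenol; nearly all actives have a fitted effect of over 65% in size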
Gal4-VP16 FLuc – inhibits Gal4-VP16 luciferase reporter, ROR gamma counter-screen; Drosophila S2 Gal4-VP16 UAS-luciferase, luminescence, 20 h; 310,000 compounds, 3.5% hits; Potency, µM (series often up to 53.6 µM), without a hit: top-dose activity, negative = inhibition, most hits filed as inhibitors;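 also: Gal4-VP16 expression switched on by copper sulfate through the metallothionein promoter; potency is read from the fitted curve at half-maximal effect; nearly all actives have a fitted effect of over 50% in size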
RORg inh – ROR gamma (mouse) transcription inhibition | Drosophila S2 Gal4-RORgamma UAS-luciferase reporter, 20 h | Potency, µM (top dose mostly 53.6 µM), for the others: at the top dose activity change, negative = inhibition, hits mostly inhibitors | 310,000 compounds, 5.4% hits; also: potency is read from the fitted curve at half-maximal effect; nearly all actives have a fitted effect of over 60% in size
Target sequence (P51450 whole entry, looked up, the tested form may be a part): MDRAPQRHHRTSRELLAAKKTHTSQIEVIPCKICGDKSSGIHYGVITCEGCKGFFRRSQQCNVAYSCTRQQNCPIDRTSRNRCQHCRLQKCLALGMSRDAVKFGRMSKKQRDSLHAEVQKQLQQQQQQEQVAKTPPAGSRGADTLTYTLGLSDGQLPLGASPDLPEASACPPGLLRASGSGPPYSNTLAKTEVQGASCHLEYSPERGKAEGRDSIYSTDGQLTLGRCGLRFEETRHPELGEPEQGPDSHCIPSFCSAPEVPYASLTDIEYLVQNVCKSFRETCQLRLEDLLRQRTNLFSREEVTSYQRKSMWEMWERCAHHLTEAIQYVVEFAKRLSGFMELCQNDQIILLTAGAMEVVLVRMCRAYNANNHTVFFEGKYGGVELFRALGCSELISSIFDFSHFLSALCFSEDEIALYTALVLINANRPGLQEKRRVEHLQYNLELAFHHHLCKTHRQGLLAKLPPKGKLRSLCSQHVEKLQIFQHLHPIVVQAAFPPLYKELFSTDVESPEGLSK
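Stably transfected Drosophila Schneider cells are the test system, with ROR gamma fused to Gal4 and luciferase under UAS control; luminescence is read after 20 hr of 700 uM copper sulfate induction at ambient temperature.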
Starred values were filed as active, the others as inactive; ? = inconclusive; / = no result shown. Shown are actives, neighbours in structure and some others; about 7.5% of the full set was active somewhere. Unless noted, calls follow the shape of the dose curve; as a rule, active = well fitted curve in the direction sought with a large enough effect; inconclusive = small, poorly fitted or top-dose-only effect, or another doubt; inactive = no such curve, though single readings can be large; an effect the other way counts as inactive or inconclusive. Unless noted, % is scaled to controls: 0 for no effect and ±100 for the full control effect.

SMILES	TSHR antag	ELG1 repair inh	B2AR arrestin	Gal4-VP16 FLuc	RORg inh
COc1ccc(S(=O)(=O)N2CCN(CC(=O)Nc3c(C)n[nH]c3C)CC2)cc1OC	18.4	-6.3%	-0.3%	/	/
COC(=O)c1ccc(C(NC(=O)OCc2ccccc2)/C(=C/[C@@H](C)C(=O)NCc2ccc(S(C)(=O)=O)cc2)c2cccnc2)cc1 (stereo partly specified)	/	/	/	0.0%	12.5%
O=C(CCCSc1nc2ccccc2s1)NC1=NCCS1	6.2	14.3%	-0.1%	4.47µM*	0.891µM*
CCOc1ccc2nc(NC(=O)CCn3cccc3)sc2c1	7.7	?	-0.2%	?	5.01µM*
O=C(NC(=S)NNC(=O)[C@H]1C[C@@H]1c1ccccc1)c1ccc(F)cc1	11.5	?	0.5%	?	10µM*
Cc1cc(C)nc(NS(=O)(=O)c2ccc(NC(=S)NC(=O)CC(C)C)cc2)n1	-9.7	0.1%	-0.3%	16.7%	25.5%
C=CCn1c(-c2cccc(Cl)c2)n[nH]c1=S	35.6	2.4%	0.1%	7.08µM*	3.98µM*
CSCC[C@H](NC(=O)[C@H](CC(C)C)NC(=O)CNC(=O)[C@H](Cc1ccc(O)cc1)NC(=O)[C@H](Cc1ccccc1)NC(=O)[C@H](CCCCN)NC(=O)[C@H](CC(N)=O)NC(=O)[C@@H]1CCCN1C(=O)[C@H](CC(=O)O)NC(=O)[C@H](C)NC(=O)[C@@H]1CCC(=O)N1)C(N)=O	/	/	/	-3.8%	4.6%
CCN1CNC(=S)N(c2cc(C)ccc2C)C1	9.6	6.1%	0.1%	-28.5%	?
C=CCc1cccc(C=NNC(=O)CN2CCN(Cc3ccccc3)CC2)c1O	-15.7	/	/	/	/
O=c1c(-c2ccc(Cl)cc2)nc2cnc(N3CCOCC3)nc2n1Cc1ccc(F)cc1	/	/	/	0.8%	-32.2%
CC1(C)CC(=O)C(C=Nc2cccnc2/N=C/C2=C(O)CC(C)(C)CC2=O)=C(O)C1	-2.6	2.1%	-0.1%	-12.9%	10µM*
CCOC(=O)CC(=O)Nc1ccccc1C(=O)O	-3.5	?	0.2%	-4.3%	14.6%
O=C(CSc1nc(-c2ccccc2)cc(C(F)(F)F)n1)c1cccc([N+](=O)[O-])c1	21.6	18.4µM*	-0.1%	-3.8%	11.3%
CC(=O)Nc1ccc(S(=O)(=O)Oc2ccccc2N2CCCCC2)cc1	-3.0	8.2µM*	-0.8%	?	?
COc1ccc(S(=O)(=O)Nc2ccc(O)c(Sc3ncn[nH]3)c2)cc1	3.5	-5.4%	-0.8%	6.2%	-7.0%
O=C(CC1C(=O)CCCC1=O)c1ccccc1	-3.6	22.1%	0.0%	?	10µM*
COc1ccc(Br)cc1/C=N/NC(=O)c1nc(-c2ccccc2)n2c1CCCCC2	-10.5	20.6µM*	-0.1%	1.6%	-1.1%
OCC1OC([S-])[C@H](O)C(O)C1O.[Au+] (stereo partly specified)	/	/	/	6.31µM*	-8.8%
CC(C)Oc1ccc(C(=O)Nc2cccc(S(=O)(=O)N3CCCC3)c2)cc1	-11.7	23.1µM*	0.0%	/	/
O=C(Nc1ccc(Cl)cc1)c1nc[nH]c1C(=O)NCCN(CCNC(=O)c1[nH]cnc1C(=O)Nc1ccc(Cl)cc1)CCNC(=O)c1[nH]cnc1C(=O)Nc1ccc(Cl)cc1	-2.0	1.7%	0.0%	/	/
CCc1ccc(NC(=S)N(Cc2ccccc2)Cc2ccccn2)cc1	6.7	9.8%	-0.7%	?	0.316µM*
COc1ccc(OC)c(NC(=S)NN2CCN(C)CC2)c1	-8.0	?	0.2%	5.7%	-6.2%
O=C(C1CCCN(S(=O)(=O)c2cccc3nsnc23)C1)N1CCc2ccccc2C1 (stereo unspecified)	-4.8	16.4µM*	-0.9%	-0.6%	40.1%
COc1ccccc1NC(=O)Cc1csc(NC(=S)Nc2ccc(C)cc2)n1	-28.8	?	4.7%	2.82µM*	0.891µM*
SMILES	TSHR antag	ELG1 repair inh	B2AR arrestin	Gal4-VP16 FLuc	RORg inh
Cc1ccc(C(=O)Nc2cccc(C(=O)O)c2)cc1	-1.2	?	0.2%	17.8µM*	5.01µM*
C=C(C)CNC(=S)N/N=C(\C)c1cccc(NC(C)=O)c1	-4.7	?	0.2%	?	10µM*
COc1ccccc1NC(=O)CSc1nc2ccccc2nc1N1CC(C)OC(C)C1 (stereo unspecified)	-7.7	?	-0.2%	-17.6%	-43.1%
CCn1c(SCC(=O)Nc2nc(-c3ccc(C)cc3)cs2)nnc1-c1ccccc1	-7.8	25.9µM*	-3.7%	16.5%	30.8%
Cc1c(C(=O)N2CCCCCC2)c(S(=O)(=O)Nc2cccc(F)c2)c(C)n1C	-7.3	14.2%	-1.2%	-8.7%	2.7%
Cc1ccccc1C(=O)NC(=S)Nc1ccccc1[N+](=O)[O-]	-8.0	?	0.1%	?	6.31µM*
COc1ccc([C@@H]2CC(=O)c3c(O)cc(O[C@@H]4O[C@H](CO)[C@@H](O)[C@H](O)[C@H]4OC4O[C@@H](C)[C@H](O)[C@@H](O)[C@H]4O)cc3O2)cc1O (stereo partly specified)	/	/	/	-0.7%	0.2%
CCn1c(=S)sc2c(=O)n(CC(=O)Nc3ccccc3OC)c(C)nc21	-134.1*	-23.4%	0.1%	-5.4%	5.7%
Cc1nn(-c2ccccc2)c2c1C(c1cccs1)C(C#N)=C(N)O2 (stereo unspecified)	1.3	?	3.9%	15.0%	6.0%
O=C(N/N=C/c1cccs1)c1ccc2nc[nH]c2c1	-0.1	?	-0.6%	-4.0%	13.2%
O=C(NC(=S)Nc1ccccc1[N+](=O)[O-])c1ccco1	-0.6	?	-0.2%	?	7.94µM*
COc1cc2nc(SCc3ccc(F)cc3)n(Cc3cccs3)c(=N)c2cc1OC	-6.0	?	-0.7%	?	-0.7%
O=C(CSc1nc2ccccc2c(=O)n1CCCN1CCOCC1)Nc1ccccc1OC(F)F	-2.5	?	2.4%	/	/
CCCCNC(=S)N(C)/N=C/c1c(F)c(F)c(F)c(F)c1F	-3.6	12.5%	0.1%	-9.6%	-1.4%
COc1ccc2nc(C)cc(NCc3ccc(F)cc3)c2c1	6.8	?	0.2%	-0.5%	-3.9%
CCOC(=O)c1c(CSc2nc(C)cc(C)c2C#N)n(C)c2cc(Br)c(OC(C)=O)cc12	-3.2	?	-0.4%	-0.9%	-2.7%
CCOC(=O)CCCCC(=O)c1[nH]c(=O)[nH]c1CSc1nnc2c3cc(Br)ccc3n(C)c2n1	3.6	-6.3%	0.0%	?	5.01µM*
Cc1cc(N/N=C/c2ccc(O)cc2O)nc(-n2nc(C)cc2C)n1	-9.1	23.1µM*	0.9%	0.708µM*	1µM*

From PubChem BioAssay
